For 34 targets, log2 fold change results are on record in the supplement of paper PMC10849652.

Of roughly 7,900 targets only a part is listed; those with a hit were picked by preference. About 0.6% of all pairs of compound and target were hits. A number with no mark means an inactive call.

Chain of UniProt Q16539 (Q16539 whole entry, looked up): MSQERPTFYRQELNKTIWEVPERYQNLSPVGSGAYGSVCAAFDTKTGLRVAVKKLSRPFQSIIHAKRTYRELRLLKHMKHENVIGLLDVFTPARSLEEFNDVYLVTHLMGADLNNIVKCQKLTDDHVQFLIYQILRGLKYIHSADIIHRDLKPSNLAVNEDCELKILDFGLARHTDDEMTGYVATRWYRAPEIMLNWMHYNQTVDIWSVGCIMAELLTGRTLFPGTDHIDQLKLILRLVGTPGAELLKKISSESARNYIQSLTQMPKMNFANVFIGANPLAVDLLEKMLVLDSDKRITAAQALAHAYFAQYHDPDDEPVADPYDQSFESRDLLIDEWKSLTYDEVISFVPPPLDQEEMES
Chain of UniProt Q12906 (Q12906 whole entry, looked up): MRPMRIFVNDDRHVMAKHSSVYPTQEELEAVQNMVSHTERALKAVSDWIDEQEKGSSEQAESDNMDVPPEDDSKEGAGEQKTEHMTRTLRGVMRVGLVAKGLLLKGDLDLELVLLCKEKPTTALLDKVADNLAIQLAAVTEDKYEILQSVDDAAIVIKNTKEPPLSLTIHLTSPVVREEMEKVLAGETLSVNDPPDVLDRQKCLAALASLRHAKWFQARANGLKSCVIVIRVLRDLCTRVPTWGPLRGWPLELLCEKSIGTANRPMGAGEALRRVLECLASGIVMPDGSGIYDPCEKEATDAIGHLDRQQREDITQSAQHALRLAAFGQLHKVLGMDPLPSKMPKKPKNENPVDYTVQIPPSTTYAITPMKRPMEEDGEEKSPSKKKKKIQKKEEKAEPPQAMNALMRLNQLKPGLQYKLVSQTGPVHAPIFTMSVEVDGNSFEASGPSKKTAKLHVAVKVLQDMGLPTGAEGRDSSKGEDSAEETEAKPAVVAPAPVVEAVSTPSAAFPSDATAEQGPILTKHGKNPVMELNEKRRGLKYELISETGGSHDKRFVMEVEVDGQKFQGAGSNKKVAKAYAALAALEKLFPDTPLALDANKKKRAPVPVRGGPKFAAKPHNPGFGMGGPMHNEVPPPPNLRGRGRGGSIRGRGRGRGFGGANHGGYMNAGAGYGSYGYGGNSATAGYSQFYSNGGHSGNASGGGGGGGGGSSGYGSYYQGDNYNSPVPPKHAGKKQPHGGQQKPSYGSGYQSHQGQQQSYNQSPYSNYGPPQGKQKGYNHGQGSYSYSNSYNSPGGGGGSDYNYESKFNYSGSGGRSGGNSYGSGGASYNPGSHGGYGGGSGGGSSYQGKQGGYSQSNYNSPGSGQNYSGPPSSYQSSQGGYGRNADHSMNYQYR
Chain of UniProt Q9Y2E5 (Q9Y2E5 whole entry, looked up): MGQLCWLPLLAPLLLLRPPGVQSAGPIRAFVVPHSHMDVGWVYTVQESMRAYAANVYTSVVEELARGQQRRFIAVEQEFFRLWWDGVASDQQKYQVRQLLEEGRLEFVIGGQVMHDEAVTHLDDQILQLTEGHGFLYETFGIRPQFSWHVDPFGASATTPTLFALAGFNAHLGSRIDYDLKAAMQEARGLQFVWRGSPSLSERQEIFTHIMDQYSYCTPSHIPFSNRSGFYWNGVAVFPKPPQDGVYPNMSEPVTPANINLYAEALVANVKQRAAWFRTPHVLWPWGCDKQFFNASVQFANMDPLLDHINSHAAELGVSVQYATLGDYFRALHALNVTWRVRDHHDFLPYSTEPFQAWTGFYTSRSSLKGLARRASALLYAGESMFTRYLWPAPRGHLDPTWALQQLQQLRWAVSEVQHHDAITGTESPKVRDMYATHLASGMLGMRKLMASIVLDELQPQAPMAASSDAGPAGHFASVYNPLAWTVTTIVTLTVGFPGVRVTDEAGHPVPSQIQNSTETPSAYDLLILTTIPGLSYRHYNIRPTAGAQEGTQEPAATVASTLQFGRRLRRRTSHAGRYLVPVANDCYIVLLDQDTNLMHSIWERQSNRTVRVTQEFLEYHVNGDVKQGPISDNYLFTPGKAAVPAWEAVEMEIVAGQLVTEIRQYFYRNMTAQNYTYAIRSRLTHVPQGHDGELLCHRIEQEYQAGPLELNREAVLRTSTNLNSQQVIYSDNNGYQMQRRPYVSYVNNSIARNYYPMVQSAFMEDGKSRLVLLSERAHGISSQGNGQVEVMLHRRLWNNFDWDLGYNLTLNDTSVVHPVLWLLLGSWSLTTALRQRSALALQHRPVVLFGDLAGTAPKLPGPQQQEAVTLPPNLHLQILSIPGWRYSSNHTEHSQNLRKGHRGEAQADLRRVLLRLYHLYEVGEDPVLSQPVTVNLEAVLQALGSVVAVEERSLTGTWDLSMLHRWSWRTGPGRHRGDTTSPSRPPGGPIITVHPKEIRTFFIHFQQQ
Chain of UniProt Q12851 (Q12851 whole entry, looked up): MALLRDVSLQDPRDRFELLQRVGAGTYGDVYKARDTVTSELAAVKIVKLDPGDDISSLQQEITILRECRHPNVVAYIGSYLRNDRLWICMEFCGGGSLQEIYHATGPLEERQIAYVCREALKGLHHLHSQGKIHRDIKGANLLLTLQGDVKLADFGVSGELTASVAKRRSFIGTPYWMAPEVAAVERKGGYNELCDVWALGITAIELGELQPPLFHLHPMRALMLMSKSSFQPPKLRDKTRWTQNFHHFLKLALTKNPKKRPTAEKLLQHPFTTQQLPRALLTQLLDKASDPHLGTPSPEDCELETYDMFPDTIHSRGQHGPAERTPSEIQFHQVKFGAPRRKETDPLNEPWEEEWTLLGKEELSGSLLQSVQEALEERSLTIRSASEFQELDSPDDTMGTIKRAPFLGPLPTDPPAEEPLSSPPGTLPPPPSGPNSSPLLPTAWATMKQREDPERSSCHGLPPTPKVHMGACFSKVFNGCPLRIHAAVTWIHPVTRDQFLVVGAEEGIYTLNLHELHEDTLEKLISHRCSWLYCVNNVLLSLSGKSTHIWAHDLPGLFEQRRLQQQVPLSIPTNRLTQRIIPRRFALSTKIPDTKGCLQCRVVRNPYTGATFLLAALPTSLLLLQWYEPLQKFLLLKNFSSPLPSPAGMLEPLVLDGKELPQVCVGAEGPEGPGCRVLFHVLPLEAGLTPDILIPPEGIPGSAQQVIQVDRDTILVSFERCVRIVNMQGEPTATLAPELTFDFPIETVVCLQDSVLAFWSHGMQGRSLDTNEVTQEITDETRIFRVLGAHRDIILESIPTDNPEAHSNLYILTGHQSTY
Chain of UniProt O14880 (O14880 whole entry, looked up): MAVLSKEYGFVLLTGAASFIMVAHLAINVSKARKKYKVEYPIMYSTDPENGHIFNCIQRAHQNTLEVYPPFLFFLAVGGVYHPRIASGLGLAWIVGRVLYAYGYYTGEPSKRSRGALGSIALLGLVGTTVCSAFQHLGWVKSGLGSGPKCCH
Chain of UniProt Q07820 (Q07820 whole entry, looked up): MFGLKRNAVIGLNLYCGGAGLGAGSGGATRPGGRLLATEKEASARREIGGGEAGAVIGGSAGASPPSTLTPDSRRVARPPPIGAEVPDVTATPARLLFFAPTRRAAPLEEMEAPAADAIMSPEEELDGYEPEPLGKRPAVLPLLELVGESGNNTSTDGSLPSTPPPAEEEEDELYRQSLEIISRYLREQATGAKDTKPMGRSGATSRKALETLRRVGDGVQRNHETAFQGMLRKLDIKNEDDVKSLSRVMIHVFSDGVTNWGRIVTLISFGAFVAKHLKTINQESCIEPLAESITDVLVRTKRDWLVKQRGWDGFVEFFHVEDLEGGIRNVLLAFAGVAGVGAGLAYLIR
Chain of UniProt Q96EK5 (Q96EK5 whole entry, looked up): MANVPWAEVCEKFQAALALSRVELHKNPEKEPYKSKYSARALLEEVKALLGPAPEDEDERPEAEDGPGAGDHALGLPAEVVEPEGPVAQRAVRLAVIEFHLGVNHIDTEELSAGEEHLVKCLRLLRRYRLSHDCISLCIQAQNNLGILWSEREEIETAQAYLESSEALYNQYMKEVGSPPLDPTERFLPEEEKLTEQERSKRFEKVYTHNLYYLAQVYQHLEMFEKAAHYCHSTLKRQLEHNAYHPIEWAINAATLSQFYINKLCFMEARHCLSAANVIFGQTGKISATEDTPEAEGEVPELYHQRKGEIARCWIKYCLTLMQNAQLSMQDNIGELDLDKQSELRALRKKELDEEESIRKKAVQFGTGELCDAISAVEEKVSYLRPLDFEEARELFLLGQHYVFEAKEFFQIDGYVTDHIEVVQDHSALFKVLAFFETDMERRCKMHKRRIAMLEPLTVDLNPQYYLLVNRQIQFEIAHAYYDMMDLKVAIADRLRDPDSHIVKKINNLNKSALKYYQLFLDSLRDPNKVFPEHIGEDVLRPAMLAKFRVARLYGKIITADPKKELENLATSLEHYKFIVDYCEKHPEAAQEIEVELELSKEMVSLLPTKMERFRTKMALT
Chain of UniProt Q9UPY8 (Q9UPY8 whole entry, looked up): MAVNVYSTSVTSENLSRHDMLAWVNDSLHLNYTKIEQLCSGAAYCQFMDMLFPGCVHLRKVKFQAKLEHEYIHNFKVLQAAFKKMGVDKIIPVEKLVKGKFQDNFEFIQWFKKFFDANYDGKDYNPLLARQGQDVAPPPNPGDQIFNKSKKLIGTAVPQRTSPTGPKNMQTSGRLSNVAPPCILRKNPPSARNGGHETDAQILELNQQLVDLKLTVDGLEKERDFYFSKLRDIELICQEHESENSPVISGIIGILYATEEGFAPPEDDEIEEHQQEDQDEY
Chain of UniProt Q96AQ8 (Q96AQ8 whole entry, looked up): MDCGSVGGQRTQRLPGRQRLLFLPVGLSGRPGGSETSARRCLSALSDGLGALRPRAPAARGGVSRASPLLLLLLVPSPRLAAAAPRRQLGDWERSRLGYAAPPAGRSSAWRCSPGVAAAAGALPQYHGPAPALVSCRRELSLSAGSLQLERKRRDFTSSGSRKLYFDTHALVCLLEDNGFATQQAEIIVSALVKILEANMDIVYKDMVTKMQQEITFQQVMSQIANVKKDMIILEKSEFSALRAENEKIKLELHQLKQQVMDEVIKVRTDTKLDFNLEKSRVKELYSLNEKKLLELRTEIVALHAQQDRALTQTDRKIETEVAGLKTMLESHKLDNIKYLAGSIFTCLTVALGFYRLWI

Compound in this assay: c1cn2cc(-c3ccc4cn[nH]c4c3)nc(Nc3ccc(N4CCOCC4)cc3)c2n1 [entospletinib]
The assay can be described thus: log2 fold change, soluble protein after heating vs DMSO (PISA); higher = thermal stabilisation; K562 cells, 10 uM, 30 min; active = over 0.2 and 3.5 SD of the protein, either way, in both replicates (recomputed). The procedure, abridged:
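K562 cells at 2×10^6 cells/mL were given 10 μM compound for 30 min. Aliquots then went through 3 min of heating across 48°C-58°C, were pooled, and were extracted in PBS with 0.5% NP-40 at 4°C, and the supernatant after 21,000xg for 90 min was quantified by TMTpro 16plex LC-MS/MS with channel sums equalised. Thermal stability relative to control samples, from duplicates, is given as log2 fold change.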
Regarding MAPK14 (UniProt Q16539), the log2 fold change is -0.006. For the target MAPK12 (UniProt P53778), the log2 fold change was 0.02. Consider MED16 (UniProt Q9Y2X0), for which the log2 fold change was 0.014.

With MAPK14 isoform 2 (UniProt Q16539), the log2 fold change was -0.032. Take MCL1 (UniProt Q07820): the log2 fold change was 0.081.

For the target MAPKAPK3 (UniProt Q16644), the log2 fold change is 0.001. Take MAN2B2 (UniProt Q9Y2E5): the log2 fold change was 0.004.

With LNPK (UniProt Q9C0E8), the log2 fold change was 0.01.

In the case of LRBA, A0A494BZW2, the log2 fold change is -0.025. Consider MEAK7 (UniProt Q6P9B6), for which the log2 fold change was -0.06. As for MELK (UniProt Q14680), the log2 fold change is 0.025. Take MCUR1 (UniProt Q96AQ8): the log2 fold change is 0.018. On to MAP4K2 (UniProt Q12851), for which the log2 fold change was 0.128. For the target MAPRE3 (UniProt Q9UPY8), the log2 fold change was -0.041. Take KDM1A isoform 2 (UniProt O60341): the log2 fold change is -0.066.

Take KIF3A (UniProt Q9Y496): the log2 fold change is 0.491 (active). As for LNPEP (UniProt Q9UIQ6), the log2 fold change is 0.013.

For LPIN3 isoform 2 (UniProt Q9BQK8), the log2 fold change was 0.08. With IPO13 (UniProt O94829), the log2 fold change is 0.106.

As for MAPKAPK5 (UniProt Q8IW41), the log2 fold change was -0.03. Regarding IPO11 isoform 2 (UniProt Q9UI26), the log2 fold change is 0.022. Then KIAA1324L (UniProt A8MWY0), with 0.028; and MIEF1 (UniProt Q9NQG6), with 0.032. For the target MAP2K2 (UniProt P36507), the log2 fold change was 0.021. For MIEF1 (UniProt L0R8F8), the log2 fold change was 0.023.

With MGST3 (UniProt O14880), the log2 fold change is 0.054.

In the case of LBR (UniProt Q14739), the log2 fold change was -0.174. Take MFGE8 (UniProt Q08431): the log2 fold change is 0.065. Next, ILF3 isoform 7 (UniProt Q12906): -0.034.

Regarding LUC7L2 (UniProt Q9Y383), the log2 fold change is 0. For the target MCOLN3 (UniProt Q8TDD5), the log2 fold change is -0.194. In the case of KIFBP (UniProt Q96EK5), the log2 fold change was -0.098. Next, KEAP1 (UniProt Q14145): 0.101. In the case of LYPLA2 (UniProt O95372), the log2 fold change was 0.053.
